Test results reported in PubChem BioAssay (Tox21).
“And” between values parts separate entries of the source, which are not always exact repeats. Equal entries are not always repeated. Results filed as inconclusive are left out. Entries that show only a call come without a potency. Values without a mark were called inactive. The source made the active and inactive calls. Unless noted, calls follow the shape of the dose curve; as a rule, active = well fitted curve in the direction sought with a large enough effect in the repeat runs; inconclusive = weak or mixed curves; inactive = no such curve, though single readings can be large; an effect the other way counts as inactive or inconclusive.

Assays:
[1] = qHTS assay to identify small molecule antagonists of the retinoic acid receptor (RAR) signaling pathway (AID 1159552; also: nearly all actives have a fitted effect of over 50% in size; also: potency is read from the fitted curve at half-maximal effect)
Method in brief: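 Retinol signaling pathway inhibitors screened in C3RL4 RARE-luciferase reporter cells seeded overnight at 37 C, then compounds added with 1 uM (final) retinol as pathway substrate. After 6 hr at 37 C, luciferase luminescence read after 30 min at room temperature.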

[2] = qHTS assay to identify small molecule agonists of the retinoic acid receptor (RAR) signaling pathway (AID 1159553); also: potency is read from the fitted curve at half-maximal effect
Method in brief: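 Reporter readout comes from luciferase under RARE control in C3RL4 cells; compound exposure lasts 6 hr at 37 C in 5% CO2, and luminescence is recorded following a 30 min room-temperature incubation with reagent.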

[3] = qHTS assay to identify small molecule antagonists of the estrogen related receptor (ERR) signaling pathway from Tox21 library - cell viability counter screen (AID 1224834); also: nearly all actives have a fitted effect of over 30% in size; also: potency is read from the fitted curve at half-maximal effect
Method in brief: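 After 17.5 h of compound exposure at 37 C, ERR cells are incubated with CellTiter-Fluor for 30 min and fluorescence intensity serves as the viability measure.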

[4] = biological target: Luciferin 4-monooxygenase (Photinus pyralis) (UniProt P08659); test: qHTS assay to identify small molecule inhibitors of firefly luciferase (AID 1224835); also: nearly all actives have a fitted effect of over 25% in size; also: potency is read from the fitted curve at half-maximal effect
Chain of Luciferin 4-monooxygenase (Photinus pyralis) (P08659 whole entry, looked up): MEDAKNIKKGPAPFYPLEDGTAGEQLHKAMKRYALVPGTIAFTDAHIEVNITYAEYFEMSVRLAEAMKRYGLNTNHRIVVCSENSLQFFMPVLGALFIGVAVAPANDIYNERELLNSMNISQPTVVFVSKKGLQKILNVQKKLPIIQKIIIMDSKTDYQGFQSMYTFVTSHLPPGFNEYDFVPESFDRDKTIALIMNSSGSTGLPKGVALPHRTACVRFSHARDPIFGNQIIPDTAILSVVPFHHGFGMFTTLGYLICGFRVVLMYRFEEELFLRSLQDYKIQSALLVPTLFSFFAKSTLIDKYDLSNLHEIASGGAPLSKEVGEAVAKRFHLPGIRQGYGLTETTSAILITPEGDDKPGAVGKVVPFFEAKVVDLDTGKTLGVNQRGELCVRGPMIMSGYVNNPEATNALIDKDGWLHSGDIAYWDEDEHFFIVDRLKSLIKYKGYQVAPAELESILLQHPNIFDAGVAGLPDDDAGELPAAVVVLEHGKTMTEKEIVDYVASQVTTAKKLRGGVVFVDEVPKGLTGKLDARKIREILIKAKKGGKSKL
Method in brief: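 Biochemical qHTS: compounds run as interplate titrations against purified firefly enzyme, with D-luciferin and ATP each at its KM concentration. Light output recorded by CCD imaging.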

[5] = qHTS assay to identify small molecule agonists of the constitutive androstane receptor (CAR) signaling pathway - cell viability counter screen (AID 1224836); also: nearly all actives have a fitted effect of over 45% in size; also: potency is read from the fitted curve at half-maximal effect
Method in brief: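 HepG2 cells stably carrying hCAR and a CYP2B6-2.2kb reporter; 15-concentration compounds plus PK11195 (final 0.75 uM), 23 hr at 37 C/5% CO2. Viability read by CellTiter-Fluor fluorescence.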

[6] = qHTS assay to identify small molecule antagonists of the constitutive androstane receptor (CAR) signaling pathway - cell viability counter screen (AID 1224837); also: nearly all actives have a fitted effect of over 45% in size; also: potency is read from the fitted curve at half-maximal effect
Method in brief: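 Counter screen run in HepG2-CYP2B6-hCAR cells: 4 hr settle, compound titration (15 concentrations) with 50 nM CITCO, 23 hr at 37 C/5% CO2, CellTiter-Fluor fluorescence.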

[7] = biological target: Nuclear receptor subfamily 1 group I member 3 (Homo sapiens) (UniProt Q14994); test: qHTS assay to identify small molecule antagonists of the constitutive androstane receptor (CAR) signaling pathway (AID 1224838);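 also: HepG2 cells stably expressing hCAR with CYP2B6 luciferase reporter stimulated by CITCO; nearly all actives have a fitted effect of over 40% in size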; also: potency is read from the fitted curve at half-maximal effect
Chain of Nuclear receptor subfamily 1 group I member 3 (Homo sapiens) (Q14994 whole entry, looked up): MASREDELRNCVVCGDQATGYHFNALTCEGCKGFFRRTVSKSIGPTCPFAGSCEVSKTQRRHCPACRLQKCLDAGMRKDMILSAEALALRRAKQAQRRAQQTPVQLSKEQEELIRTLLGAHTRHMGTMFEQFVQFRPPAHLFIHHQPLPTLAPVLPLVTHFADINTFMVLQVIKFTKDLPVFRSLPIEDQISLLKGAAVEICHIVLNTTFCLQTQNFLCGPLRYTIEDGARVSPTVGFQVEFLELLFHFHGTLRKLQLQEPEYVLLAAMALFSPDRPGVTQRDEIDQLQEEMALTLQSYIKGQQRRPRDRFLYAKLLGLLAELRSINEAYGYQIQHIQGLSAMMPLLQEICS
Method in brief: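 Cell line: HepG2 double-stable for hCAR and CYP2B6-2.2kb reporter. Agonist: CITCO, 50 nM final. Compounds: 15 concentrations, 24 h, 37 C. Detection: ONE-Glo luminescence.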

[8] = biological target: Nuclear receptor subfamily 1 group I member 3 (Homo sapiens) (UniProt Q14994); test: qHTS assay to identify small molecule agonists of the constitutive androstane receptor (CAR) signaling pathway (AID 1224839); also: nearly all actives have a fitted effect of over 15% in size; also: potency is read from the fitted curve at half-maximal effect;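 as to activation: HepG2 cells stably carrying human CAR and a CYP2B6 luciferase reporter; series mostly up to about 92 µM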
Method in brief: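 HepG2 cells stably co-transfected with hCAR and a CYP2B6-2.2kb luciferase reporter; compounds at 15 concentrations with 0.75 uM PK11195 present. After 24 hr at 37 C, luciferase read by ONE-Glo luminescence.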

[9] = qHTS assay to identify small molecule antagonists of the estrogen related receptor signaling pathway with the pleiotropic PPARgamma coactivator (PGC) from Tox21 10K library - cell viability counter screen (AID 1224840; active = well fitted cell-killing curve with a large enough effect in the repeat runs, not every such curve was filed as active; also: nearly all actives have a fitted effect of over 40% in size; also: potency is read from the fitted curve at half-maximal effect)
Method in brief: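 Following seeding of 2,000 PGC/ERR cells/well and 6 hours' incubation, test compounds were delivered in DMSO. The plates then sat 17.5 hours at 37 C before a fluorogenic live-cell protease reagent (CellTiter-Fluor) was read after 30 min.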

[10] = biological target: Thyrotropin receptor (Homo sapiens) (UniProt P16473); test: qHTS assay to identify small molecule agonists of the thyroid stimulating hormone receptor (TSHR) signaling pathway (AID 1224843; calls by dose curve; also: nearly all actives have a fitted effect of over 45% in size)
Chain of Thyrotropin receptor (Homo sapiens) (P16473 whole entry, looked up): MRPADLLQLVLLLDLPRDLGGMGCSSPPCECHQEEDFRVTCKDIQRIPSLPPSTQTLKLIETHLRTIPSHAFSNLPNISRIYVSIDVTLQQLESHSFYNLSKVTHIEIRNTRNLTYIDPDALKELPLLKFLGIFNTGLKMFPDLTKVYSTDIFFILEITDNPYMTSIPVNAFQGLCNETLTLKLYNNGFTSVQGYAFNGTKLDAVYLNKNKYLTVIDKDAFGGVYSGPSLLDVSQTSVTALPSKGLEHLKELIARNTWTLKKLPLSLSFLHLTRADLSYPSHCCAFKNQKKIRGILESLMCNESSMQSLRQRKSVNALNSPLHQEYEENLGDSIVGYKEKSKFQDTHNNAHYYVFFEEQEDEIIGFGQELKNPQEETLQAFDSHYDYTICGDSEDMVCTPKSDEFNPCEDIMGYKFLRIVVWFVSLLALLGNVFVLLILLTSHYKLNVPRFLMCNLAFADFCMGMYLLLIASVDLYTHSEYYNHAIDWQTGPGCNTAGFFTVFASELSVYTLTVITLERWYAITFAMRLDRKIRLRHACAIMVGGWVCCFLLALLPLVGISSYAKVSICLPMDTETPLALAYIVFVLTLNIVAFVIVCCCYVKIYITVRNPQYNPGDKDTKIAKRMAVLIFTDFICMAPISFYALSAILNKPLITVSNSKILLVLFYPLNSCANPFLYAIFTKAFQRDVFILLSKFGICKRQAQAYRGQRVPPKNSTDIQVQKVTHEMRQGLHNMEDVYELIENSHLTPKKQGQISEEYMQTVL
Method in brief: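 Steps: seed 800 TSHR-HEK293 cells per well; add test compound and hold 30 min at ambient temperature; dispense cAMP-d2 then anti-cAMP cryptate; incubate 1 h at ambient; measure fluorescence intensity.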

[11] = qHTS assay to identify small molecule agonists of the hypoxia (HIF-1) signaling pathway - cell viability counter screen (AID 1224844; calls by dose curve; also: nearly all actives have a fitted effect of over 50% in size; also: potency is read from the fitted curve at half-maximal effect)
Method in brief: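 Cells (HRE-bla ME-180, 2,000 per well) sat 5 hrs at 37C, got compound for 17 hrs, were read for CCF4-AM FRET, and were finally lysed with CellTiter-Glo for a 30 min room-temperature luminescence read.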

[12] = qHTS assay to identify small molecule agonists of H2AX (AID 1224845; active = well fitted activation curve with a large enough effect in the signal ratio in the repeat runs, not every such curve was filed as active; the % refers to the signal ratio; also: potency is read from the fitted curve at half-maximal effect)
Method in brief: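 Wild-type CHO-K1 cells, plated overnight, exposed 3hr at 37C to 15 concentrations (0.76% DMSO final). Lysed, then HTRF anti-pH2AX (S139) cryptate and anti-H2AX-d2 antibodies, 24 hr room temperature; 665/620 nm emission read.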

[13] = qHTS assay to identify small molecule agonists of the estrogen related receptor signaling pathway with the pleiotropic PPARgamma coactivator (PGC) from Tox21 10K library (AID 1224842); also: nearly all actives have a fitted effect of over 15% in size; also: potency is read from the fitted curve at half-maximal effect
Method in brief: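 PGC/ERR reporter cell line, 2,000 cells per well, incubated 6 h at 37 C before 23 nL compound in DMSO was added. After 18 h at 37 C, One-Glo luminescence read following 30 min at room temperature.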

[14] = qHTS assay to identify small molecule antagonists of the estrogen related receptor signaling pathway with the pleiotropic PPARgamma coactivator (PGC) from Tox21 10K library (AID 1224841; call rule not given here; also: actives are mostly falling curves and most rising ones were filed inactive; nearly all actives have a fitted effect of over 50% in size; also: potency is read from the fitted curve at half-maximal effect)
Method in brief: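 qHTS antagonist format: PGC/ERR cells, 2k/well, compound in DMSO by pin transfer after 6 h attachment, 18 h treatment at 37 C, One-Glo luminescence read at 30 min.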

[15] = qHTS assay to identify small molecule antagonists of the estrogen related receptor (ERR) signaling pathway - cell viability counter screen (AID 1224818); also: series mostly up to about 46 µM
Method in brief: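 After a 6 h pre-incubation, ERR cells were dosed by pin tool with compounds, positive/negative controls or DMSO alone. Following 17.5 h at 37 C and 30 min with CellTiter-Fluor, fluorescence was recorded.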

[16] = qHTS assay to identify small molecule antagonists of the estrogen related receptor signaling pathway with the pleiotropic PPARgamma coactivator (PGC) cell viability counter screen (AID 1224822; also: series mostly up to about 46 µM)
Method in brief: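 PGC/ERR cells were plated at 2,000 per well and allowed 6 h to settle before compound addition. Following 17.5 h at 37 C, CellTiter-Fluor reagent was added and fluorescence was read 30 min later.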

| SMILES | Potency [1] | Potency [2] | Potency [3] | Potency [4] | Potency [5] | Potency [6] | Potency [7] | Potency [8] | Potency [9] | Potency [10] | Potency [11] | Potency [12] | Potency [13] | Potency [14] | Potency [15] | Potency [16] |
| --- | --- | --- | --- | --- | --- | --- | --- | --- | --- | --- | --- | --- | --- | --- | --- | --- |
| CCCCCCCCCCCCOC(=O)c1cc(O)c(O)c(O)c1 | inactive | 172 nM (active) and 386 nM (active) | 60.9 µM (active) and 27.3 µM (active) | inactive | 68.3 µM (active) | 68.3 µM (active) | 76.6 µM (active) | inactive | 30.5 µM (active) and 6.11 µM (active) | inactive | 48.8 µM (active) and 54.9 µM (active) | 11.3 µM (active) | – | – | – | – |
| CNC(=O)c1cc(Oc2ccc(NC(=O)Nc3ccc(Cl)c(C(F)(F)F)c3)cc2)ccn1 | 29.8 µM (active) | inactive | 26.6 µM (active) | inactive | – | – | – | – | – | inactive | inactive | – | inactive | – | – | – |
| C[C@H]1O[C@@H](O[C@H]2[C@@H](O)C[C@H](O[C@H]3[C@@H](O)C[C@H](O[C@H]4CC[C@@]5(C)[C@H](CC[C@@H]6[C@@H]5C[C@@H](O)[C@]5(C)[C@@H](C7=CC(=O)OC7)CC[C@]65O)C4)O[C@@H]3C)O[C@@H]2C)C[C@H](O)[C@@H]1O | inactive | inactive | 86.4 nM (active) and 95.8 nM (active) | – | – | – | – | – | – | – | 123 nM (active) and 153 nM (active) | inactive | inactive | – | – | – |
| Cc1ccc(-n2[nH]c(C)c(N=Nc3cccc(-c4cccc(C(=O)O)c4)c3O)c2=O)cc1C | inactive | 29.8 µM (active) | 29.8 µM (active) | 38.9 µM (active) | inactive | – | inactive | inactive | – | inactive | 6.74 µM (active) | – | – | – | – | – |
| C[Si](C)(C)Cl | inactive | inactive | inactive | inactive | inactive | – | inactive | inactive | inactive | inactive | inactive | inactive | inactive | inactive | – | – |
| Cc1cc(Nc2ccc(O)cc2)ccc1N | inactive | inactive | 30.5 µM (active) | 63 µM (active) | – | – | inactive | inactive | 24.2 µM (active) | – | 24.4 µM (active) | – | inactive | 15.3 µM (active) | – | – |
| O=C1Nc2ccc(Cl)cc2[C@@](C#CC2CC2)(C(F)(F)F)O1 | 29.8 µM (active) | inactive | – | inactive | inactive | inactive | inactive | inactive | inactive | – | – | inactive | – | – | – | – |
| C=CC(=O)OCCOCC(CC)(COCCOC(=O)C=C)COCCOC(=O)C=C | 31.9 µM (active) | 7.14 µM (active) | 16 µM (active) | inactive | 71.4 µM (active) | 31.9 µM (active) | – | – | 16 µM (active) | inactive | – | – | inactive | 40.2 µM (active) | – | – |
| Cc1c(C)n(Cc2ccccc2)c2ccc(C(=O)OCCN(C)C)cc12 | inactive | inactive | – | 27.5 µM (active) | – | – | inactive | 11.9 µM (active) | inactive | inactive | – | 6.19 µM (active) | 29.8 µM (active) | – | – | – |
| CN(C)c1ccc(N=NS(=O)(=O)O)cc1 | inactive | – | – | 17.8 µM (active) | – | – | inactive | 25.7 µM (active) | – | inactive | – | – | – | – | inactive | inactive |
| O=C(Nc1ccc(Cl)cc1)Nc1ccc(Cl)c(C(F)(F)F)c1 | 23.7 µM (active) | inactive | 11.9 µM (active) | 34.7 µM (active) | – | – | 16.8 µM (active) | inactive | – | inactive | 26.8 µM (active) | inactive | inactive | 5.31 µM (active) | – | – |
| CCCCC(CC)COC(=O)c1ccc(O)cc1 (stereo unspecified) | inactive | inactive | 43.1 µM (active) | inactive | inactive | – | – | – | inactive | inactive | 49 µM (active) | inactive | – | – | – | – |
| COc1cc(C=C2CCC/C(=C\c3ccc(O)c(OC)c3)C2=O)ccc1O | inactive | 13.3 µM (active) | 13.3 µM (active) | 30.9 µM (active) | – | – | – | inactive | – | inactive | 15.1 µM (active) | – | inactive | 11.9 µM (active) | – | – |
| Cc1nc(Nc2ncc(C(=O)Nc3c(C)cccc3Cl)s2)cc(N2CCN(CCO)CC2)n1 | 16.8 µM (active) | inactive | 13.3 µM (active) | inactive | 7.5 µM (active) | – | 9.44 µM (active) | inactive | – | inactive | inactive | 55.2 µM (active) | 0.0944 µM (active) | inactive | – | – |
| O=S(=O)(O)CCCN1CCOCC1 | inactive | inactive | inactive | inactive | inactive | inactive | – | – | inactive | inactive | inactive | inactive | inactive | inactive | – | – |
| CCCC(CC)CCCCCCCN (stereo unspecified) | inactive | inactive | – | inactive | inactive | inactive | inactive | inactive | inactive | – | 50.2 µM (active) | inactive | inactive | inactive | – | – |
| Cc1ccc(CCn2c3c(c4cc(Cl)ccc42)CN(C)CC3)cn1 | inactive | inactive | – | inactive | inactive | – | inactive | inactive | – | – | – | inactive | 9.44 µM (active) | – | – | – |
| CO[C@H]1C=CO[C@@]2(C)Oc3c(C)c(O)c4c(O)c(cc(O)c4c3C2=O)NC(=O)/C(C)=C\C=C/[C@H](C)[C@H](O)[C@@H](C)[C@@H](O)[C@@H](C)[C@H](OC(C)=O)[C@@H]1C | inactive | inactive | 61.6 µM (active) | inactive | 61.6 µM (active) | 48.9 µM (active) | inactive | – | – | – | 22 µM (active) | – | inactive | inactive | – | – |
| ClC/C=C\CCl | inactive | inactive | inactive | inactive | inactive | – | inactive | – | inactive | inactive | – | inactive | inactive | inactive | – | – |
| c1cc2c3c(c1)ccc1cccc(c13)C2 | inactive | inactive | inactive | – | inactive | inactive | inactive | – | inactive | inactive | – | – | inactive | inactive | – | – |
